# Screening data: PubChem BioAssay, National Center for Advancing Translational Sciences (NCATS)
# HepG2 tox: HepG2 cytotoxicity, counter-screen for TGF-b inhibitors. Potency, µM (series often up to 46.1 µM), for inactives: at the highest dose activity change, negative = cytotoxicity, usual class: cytotoxic. actives 0.76% (n = 410,000). HepG2 CAGA-GFP viability, ATP luminescence, 18 h. AID 588856; also: potency is read from the fitted curve at half-maximal effect
#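 CellTiter-Glo luminescence gave cytotoxicity after 18 hours at 37 degrees C. The cells were HepG2 CAGA-GFP in 1% FBS DMEM, stimulated with 500 pg/mL TGF-beta after compound addition. %Activity was normalised to no-cell wells (complete cell-killing) and DMSO (no toxicity), and curves were fitted and classified.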
# TGFb SMAD3 inh: TGF-b pathway inhibition | HepG2 CAGA-GFP TGF-b/SMAD3 reporter, GFP fluorescence, 18 h; TGF-beta stimulated, 500 pg/mL final | Potency, µM (titrated, usually from 46.1 µM), for inactives: at the highest dose activity, negative = inhibition, hits mostly inhibitors | actives 1.2% (n = 410,000); also: potency is read from the fitted curve at half-maximal effect; % is scaled to controls: 0 for no effect and ±100 for the full control effect; nearly all actives have a fitted effect of over 65% in size
#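 Cell-based qHTS in HEPG2 carrying a CAGA-GFP Smad reporter; compounds added before 500 pg/mL final TGF-beta, 18 h incubation at 37 degrees C, GFP fluorescence quantified per cell by imaging cytometry.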
# S-ASM inh: blocks human secretory acid sphingomyelinase | P17405 | placental ASM, HMU-PC fluorogenic substrate, 60 min | Potency, µM (series often up to 57.5 µM), inactives show at the top dose activity change, negative = inhibition, actives largely listed as inhibitors | actives 0.006% (n = 340,000) | AID 504937; also: potency is read from the fitted curve at half-maximal effect
# Target sequence (P17405 47-631 limits assumed): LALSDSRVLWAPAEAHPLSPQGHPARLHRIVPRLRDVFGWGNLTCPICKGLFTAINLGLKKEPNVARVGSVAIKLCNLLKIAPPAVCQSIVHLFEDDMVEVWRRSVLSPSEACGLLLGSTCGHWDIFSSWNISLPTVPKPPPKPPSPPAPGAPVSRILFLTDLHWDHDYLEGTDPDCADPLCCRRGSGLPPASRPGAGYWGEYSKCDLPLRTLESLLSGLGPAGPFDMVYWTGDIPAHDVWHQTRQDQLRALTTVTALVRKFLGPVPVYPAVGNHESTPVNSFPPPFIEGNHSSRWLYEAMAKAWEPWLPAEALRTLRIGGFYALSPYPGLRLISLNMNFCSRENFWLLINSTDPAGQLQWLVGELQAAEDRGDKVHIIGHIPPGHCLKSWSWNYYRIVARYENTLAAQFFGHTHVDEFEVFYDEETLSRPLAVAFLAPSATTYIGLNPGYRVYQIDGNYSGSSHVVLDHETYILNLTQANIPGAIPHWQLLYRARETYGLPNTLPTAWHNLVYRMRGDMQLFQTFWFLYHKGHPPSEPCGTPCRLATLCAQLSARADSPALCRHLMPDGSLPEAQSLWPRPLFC
#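 Fluorescence read-out (Ex 386 nm, Em 447 nm) after stopping the reaction at pH 10. Enzyme: ASM from human placenta; substrate HMU-PC0, 9 uM final; 60 min, 37 °C. Compound preincubation 10 min, ambient temperature.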
# IL1B secr inh: blocks inflammasome-driven IL-1 beta release | THP-1 LPS/ATP IL-1B secretion, AlphaLISA, 16 h; stronger effect = lower value | activity change, % at 57.5 µM | actives 4.7% (n = 360,000); in the data active = activity change below about -50%; inconclusive = mostly about -30% to -49%; also: % is scaled to controls: 0 for no effect and ±100 for the full control effect
#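 Secreted IL-1B measured by AlphaLISA bead assay after 16 h compound exposure of THP-1 cells; compounds (final up to 57.5 uM) added 1 h before LPS (250 ng/mL) and ATP (1.25 mM) stimulation; lower signal means less secretion.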
# DT40 TDP1 no CPT: qHTS for Inhibitors of human tyrosyl-DNA phosphodiesterase 1 (TDP1): qHTS in cells in absence of CPT; DT40 Tdp1-/- hTDP1 cells, no CPT, ATP luminescence, 48 h; Potency, µM (titrated, usually from 46.2 µM), without a hit: top-dose activity change, negative = growth inhibition, most hits filed as inhibitors; actives 15% (n = 420,000); also: potency is read from the fitted curve at half-maximal effect; % is scaled to controls: 0 for no effect and ±100 for the full control effect; nearly all actives have a fitted effect of over 55% in size
#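 Camptothecin absent (DMSO only). Human TDP1-complemented DT40 knockout cells, 400 cells/well, 37 °C for minimum 48 hr; ATP measured via CellTiter-Glo, 30 min dark incubation, luminescence.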
# DT40 TDP1 CPT: DT40-hTDP1 cell growth loss with CPT; Potency, µM (series often up to 46.2 µM), for the others: top-dose activity change, negative = growth inhibition, hits mostly inhibitors; actives 12% (n = 420,000); chicken DT40 Tdp1-/-;hTDP1 cells + 20 nM CPT, ATP luminescence, 48 h; also: potency is read from the fitted curve at half-maximal effect; % is scaled to controls: 0 for no effect and ±100 for the full control effect; nearly all actives have a fitted effect of over 55% in size
#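 Chicken DT40 Tdp1-/- cells stably complemented with human TDP1 were seeded at 400 cells/well in medium containing 20 nM camptothecin, exposed to pin-transferred compounds, and grown at 37 °C for at least 48 hr. Viability was read as ATP luminescence.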
# An asterisk follows results filed as active; ? = inconclusive; · = no result shown; [ ] = another dose, or the depositor's remark. This is a sample that favours compounds with a hit; in the whole collection about 19% have one here. Unless noted, calls follow the shape of the dose curve; as a rule, active = well fitted curve in the direction sought with a large enough effect; inconclusive = small, poorly fitted or top-dose-only effect, or another doubt; inactive = no such curve, though single readings can be large; an effect the other way counts as inactive or inconclusive.
SMILES,HepG2 tox,TGFb SMAD3 inh,S-ASM inh,IL1B secr inh,DT40 TDP1 no CPT,DT40 TDP1 CPT
CCN(CC(=O)NCc1cccs1)C(=O)/C=C/c1cccc(Br)c1,-6.2%,-4.5%,-3.6%,-10.2,-23.9%,4.6%
COc1cccc(-c2csc(N3CCN(C(=O)C4CCCCC4)CC3)n2)c1,-23.0%,?,-2.4%,-73.1*,?,?
Cc1cc(Br)cn2c(Cc3ccccc3C(F)(F)F)c(-c3ccccc3)nc12,·,·,·,43.0,?,?
O=c1cc(O)cc2n1CCC2,-6.7%,4.0%,·,14.2,18.9%,11.8%
CC(=O)C1=C(C)NC(SCC(=O)c2ccc(Cl)c(Cl)c2)=C(C#N)C1c1ccco1 (stereo unspecified),0.7%,26.7%,-9.7%,-57.5*,?,?
CCNC(=O)C1(C)CCCN1Cc1cccc(C(F)(F)F)c1 (stereo unspecified),-12.7%,3.2%,·,31.3,18.4µM*,18.4µM*
COc1ccc(NC(=O)CNCc2ccc(Cl)cc2)cc1S(=O)(=O)N1CCOCC1,-1.6%,2.3%,0.6%,-3.7,3.4%,-18.4%
COc1ccc(S(=O)(=O)N(Cc2ccc(OC)c(OC)c2)Cc2ccco2)cc1,-13.6%,?,-2.4%,-13.7,18.4µM*,23.1µM*
COc1ccc(C(=O)OC(C)C(=O)NC(C)CCc2ccccc2)c(OC)c1 (stereo unspecified),-3.7%,-0.5%,-2.7%,-8.4,?,-18.4%
COc1cccc(NC(=O)Nc2cc(-c3cn4cccnc4n3)ccc2OC)c1,-11.5%,-6.7%,·,·,·,·
CC12CCC(C/C1=N\N=C1\NC(=O)/C(=C\c3ccc(Cl)cc3)S1)C2(C)C (stereo unspecified),-5.7%,0.0%,-25.5%,-57.4*,?,?
CCOc1ccc(NC(=O)CSc2nnc3c(n2)[nH]c2ccc(S(=O)(=O)N4CCCCC4)cc23)cc1,·,·,·,·,15.8µM*,12.6µM*
Cc1ccc(CN2CCCN(CC(=O)Nc3ccc(C)cc3C)S2(=O)=O)cc1,2.2%,?,·,·,14.6µM*,?
O=C(/C=C/c1ccccc1)c1ccc2c3c(cccc13)CC2,-33.1%,-8.8%,-8.0%,-98.9*,?,?
CC(=O)Nc1ccc(NC(=O)c2cnn(-c3ccccc3)c2C2CCN(C(=O)OC(C)(C)C)CC2)cc1,0.8%,15.0%,·,·,-21.8%,-23.3%
COc1ccc(CCNC(=O)C(=O)NCC(c2ccco2)S(=O)(=O)c2ccc(C)cc2)cc1 (stereo unspecified),10.4%,12.3%,·,·,-29.0%,-22.7%
CCOc1ccc(S(=O)(=O)Nc2cccc(N(C)S(C)(=O)=O)c2)cc1,4.0%,-5.2%,2.1%,0.0,11.6µM*,23.1µM*
CCOc1ccc(C2C(C#N)=C(N)N(N(C)C)C3=C2C(=O)CC(C)(C)C3)cc1 (stereo unspecified),-8.6%,-24.6%,-3.7%,-10.5,-4.1%,-28.9%
COc1cc(O)c(C=NN2C(=O)CSC2=S)c(OC)c1,-25.0%,-8.8%,·,33.6,23.1µM*,20.6µM*
CC1=C(C(=O)Nc2cccnc2)C(c2ccc(F)cc2)n2nc(-c3cccc(C)c3)nc2N1 (stereo unspecified),-8.6%,-3.9%,·,·,?,?
O=C(/C=C/c1ccc[nH]1)c1ccccc1,0.0%,14.4%,71.4%,?,?,25.9µM*
NCCOB(c1ccccc1)c1ccccc1,·,·,·,·,16.4µM*,?
COc1cccc(C(c2sc3nc(-c4ccco4)nn3c2O)N2CCCC2)c1 (stereo unspecified),-0.2%,-0.3%,·,·,-19.2%,6.4%
O=C(CCS(=O)(=O)Cc1ccccc1F)NCCc1ccc(Cl)cc1,0.8%,-2.4%,0.7%,14.6,?,-5.4%
Cn1nnnc1Sc1ncnc2scc(-c3ccc(Br)cc3)c12,15.8µM*,?,-10.6%,·,·,·
SMILES,HepG2 tox,TGFb SMAD3 inh,S-ASM inh,IL1B secr inh,DT40 TDP1 no CPT,DT40 TDP1 CPT
CC(C)=CCc1c(O)ccc2c1OC(c1ccc(O)c(O)c1)CC2=O (stereo unspecified),-19.8%,4.6%,-10.6%,37.1,13µM*,10.3µM*
COc1ccc(Nc2ncc3c(n2)CC(c2ccc(C)cc2)CC3=O)cc1 (stereo unspecified),-4.3%,13.5%,-17.0%,-3.3,8.2µM*,?
CCOc1ccc(CNC(=O)CSc2c3c(nc4ccc(Cl)cc24)CCCC3)cc1,-20.0%,-8.5%,·,·,-25.4%,-28.4%
Cc1ccc2nc(-c3cccc(NC(=O)c4ccc5c(c4)OCCO5)c3)oc2c1,-44.1%,0.0%,-1.4%,4.9,?,-15.7%
O=C(NCc1ccco1)C(C(=O)c1ccccc1)n1ccccc1=O (stereo unspecified),-22.2%,0.8%,-2.7%,-0.9,?,-0.3%
COc1ccc(NC(=O)/C(C#N)=C\c2ccc(N3CCOCC3)o2)cc1,-2.2%,182.9%,?,-19.5,20.6µM*,?
COc1ccc(-c2cc(C(=O)Nc3cc(S(N)(=O)=O)ccc3C)c3ccccc3n2)cc1OC,8.2%,-0.6%,67.4%,-6.1,23.1µM*,?
CSc1nc2[nH]c3c(c2c2ncnn12)CCCC3,-36.6%,-25.2%,-2.8%,-12.9,?,14.6µM*
CO[C@H]1C[C@H](O[C@H]2[C@H](C)[C@@H](O[C@@H]3O[C@H](C)C[C@H](N(C)C)[C@H]3OC(C)=O)[C@@H](C)C[C@]3(CO3)C(=O)[C@H](C)[C@@H](OC(C)=O)[C@@H](C)[C@@H](C)OC(=O)[C@@H]2C)O[C@@H](C)[C@@H]1OC(C)=O,·,·,·,·,-17.3%[21.1 µM],10.9%[21.1 µM]
COc1cccc(Cc2nc3ccccc3nc2SCC(=O)NCCc2ccccc2)c1,-36.7%,?,·,·,18.4µM*,18.4µM*
Cc1ccc(CSc2nnc(-c3cccc(S(=O)(=O)N4CCOCC4)c3)n2C2CCCC2)cc1,-2.9%,?,-5.3%,-55.2*,11.6µM*,14.6µM*
O=C1c2ccccc2NC(c2ccc(OCc3ccccc3)c(OCc3ccccc3)c2)N1Cc1ccco1 (stereo unspecified),2.3%,2.2%,·,·,12.6µM*,11.2µM*
Cc1cc(=O)n2nc(N3CCCC3C(=O)Nc3cccc(Cl)c3C)sc2n1 (stereo unspecified),-9.5%,-2.6%,-1.4%,14.0,-21.7%,-6.5%
CC(=O)N1c2ccccc2C(C)(c2ccc(C)cc2)CC1(C)C (stereo unspecified),-34.9%,-17.3%,·,·,·,·
Cc1cccc2cc(CN(Cc3ccco3)C(c3nnnn3CCc3ccccc3)C(C)C)c(=O)[nH]c12 (stereo unspecified),23.3%,10.5%,-6.0%,0.0,14.6µM*,?
CC(C)Cn1c(SCC(=O)O)nnc1-c1cccc(S(=O)(=O)N2CCOCC2)c1,2.4%,-9.2%,4.6%,0.0,21.7%,-14.3%
CN1CCN(C(=O)c2ccc(-c3cnn(C)c3)c3ccoc23)CC1,-6.8%,12.4%,·,-2.9,2.0%,-8.8%
COc1ccc(NCc2cc3cc4c(cc3n(CC(=O)Nc3cc(C)cc(C)c3)c2=O)OCO4)cc1,1.4%,13.2%,·,·,·,·
Cc1cc(C(=O)NNC(=O)/C=C/c2ccco2)c(C)o1,-40.6%,-6.8%,·,-3.4,3.9%,6.8%
CC(C)N(CCCNC(=O)Cn1ncc2c([nH]c3ccccc32)c1=O)Cc1ccccc1,-1.4%,-4.6%,-0.1%,-3.2,18.6%,-9.9%
